Screening data from PubChem.
ASM inhibitor: inhibitors of human secretory acid sphingomyelinase; placental ASM, HMU-PC fluorogenic substrate, 60 min; Potency, µM (doses to about 57.5 µM), for the others: at the top dose activity change, negative = inhibition, most hits filed as inhibitors; P17405; 0.006% of 340,000 active; further: potency means the concentration at half of the fitted maximal effect
Target sequence (P17405 47-631 limits assumed): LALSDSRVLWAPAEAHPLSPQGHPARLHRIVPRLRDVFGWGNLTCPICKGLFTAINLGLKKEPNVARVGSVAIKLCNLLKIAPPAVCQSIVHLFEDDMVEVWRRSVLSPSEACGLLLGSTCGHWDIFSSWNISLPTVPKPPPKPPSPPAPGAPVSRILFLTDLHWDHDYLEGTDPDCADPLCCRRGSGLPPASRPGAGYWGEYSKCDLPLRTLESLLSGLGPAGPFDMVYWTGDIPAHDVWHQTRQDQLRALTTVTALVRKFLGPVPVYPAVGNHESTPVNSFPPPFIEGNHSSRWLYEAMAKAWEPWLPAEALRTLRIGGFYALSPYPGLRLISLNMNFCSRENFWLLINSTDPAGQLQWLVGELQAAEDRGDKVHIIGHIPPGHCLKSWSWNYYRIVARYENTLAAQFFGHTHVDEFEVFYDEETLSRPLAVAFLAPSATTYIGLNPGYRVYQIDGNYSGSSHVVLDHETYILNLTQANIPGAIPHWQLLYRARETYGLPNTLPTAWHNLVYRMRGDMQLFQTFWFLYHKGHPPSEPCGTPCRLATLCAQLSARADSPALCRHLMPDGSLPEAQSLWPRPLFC
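Steps: dispense placental human ASM, pin compound, wait 10 min at room temperature, add HMU-PC0 substrate at 9 uM final, incubate 60 min at 37 °C, add stop solution raising pH to 10, read fluorescence.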
HepG2 viability: HepG2 cytotoxicity, counter-screen for TGF-b inhibitors | HepG2 CAGA-GFP viability, ATP luminescence, 18 h | Potency, µM (titrated, usually from 46.1 µM), for inactives: at the top dose activity change, negative = cytotoxicity, usual class: cytotoxic | 0.76% of 410,000 active | AID 588856; further: potency means the concentration at half of the fitted maximal effect
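CellTiter-Glo luminescence gave cytotoxicity after 18 hours at 37 degrees C. The cells were HepG2 CAGA-GFP in 1% FBS DMEM, stimulated with 500 pg/mL TGF-beta after compound addition. %Activity was normalised to no-cell wells (complete cell-killing) and DMSO (no toxicity), and curves were fitted and classified.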
TGFb inhibitor: inhibitors of TGF-b signaling | HepG2 CAGA-GFP TGF-b/SMAD3 reporter, GFP fluorescence, 18 h; TGF-beta stimulated, 500 pg/mL final | Potency, µM (highest dose often 46.1 µM), inactives show top-dose activity, negative = inhibition, usual class: inhibitors | 1.2% of 410,000 active; further: potency means the concentration at half of the fitted maximal effect; on the % scale 0 is the no-effect control and ±100 the full control effect; nearly all actives have a fitted effect of over 65% in size
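Read-out: total well GFP (ex488/em500-530) summed from mean per-cell fluorescence. Cells: HEPG2 CAGA-GFP, 1% FBS DMEM, 18 h at 37 degrees C with 500 pg/mL final TGF-beta. Unstimulated wells served as the full-inhibition control; stimulated DMSO wells = 0%.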
DT40 TDP1 no CPT: qHTS for Inhibitors of human tyrosyl-DNA phosphodiesterase 1 (TDP1): qHTS in cells in absence of CPT | DT40 Tdp1-/- hTDP1 cells, no CPT, ATP luminescence, 48 h | Potency, µM (doses to about 46.2 µM), inactives show at the top dose activity change, negative = growth inhibition, actives largely listed as inhibitors | 15% of 420,000 active | AID 686978, 2013; further: potency means the concentration at half of the fitted maximal effect; on the % scale 0 is the no-effect control and ±100 the full control effect; nearly all actives have a fitted effect of over 55% in size
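Chicken DT40 Tdp1-/- cells complemented with human TDP1, screened without camptothecin (DMSO vehicle only), 400 cells/well. Compounds pin-transferred, cells incubated at 37 °C for at least 48 hr. Growth read as ATP-dependent luminescence (CellTiter-Glo, 30 min at RT).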
TDP1 cell CPT: growth inhibition of DT40 Tdp1-/-;hTDP1 cells with camptothecin (screen for TDP1 inhibitors); chicken DT40 Tdp1-/-;hTDP1 cells + 20 nM CPT, ATP luminescence, 48 h; Potency, µM (titrated, usually from 46.2 µM), without a hit: at the highest dose activity change, negative = growth inhibition, actives largely listed as inhibitors; 12% of 420,000 active; AID 686979; further: potency means the concentration at half of the fitted maximal effect; on the % scale 0 is the no-effect control and ±100 the full control effect; nearly all actives have a fitted effect of over 55% in size
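Cell growth measured by CellTiter-Glo luminescence after a minimum 48 h, 37 C compound exposure with 20 nM CPT in Tdp1-knockout DT40 cells stably expressing hTDP1, seeded 400/well; qHTS titration format.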
IL1B secr inh: blocks inflammasome-driven IL-1 beta release; THP-1 LPS/ATP IL-1B secretion, AlphaLISA, 16 h; hits give low values; 4.7% of 360,000 active; activity change, % at 57.5 µM; in the data active means activity change below about -50%; inconclusive means mostly about -30% to -49%; further: on the % scale 0 is the no-effect control and ±100 the full control effect
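Secreted IL-1B measured by AlphaLISA bead assay after 16 h compound exposure of THP-1 cells; compounds (final up to 57.5 uM) added 1 h before LPS (250 ng/mL) and ATP (1.25 mM) stimulation; lower signal means less secretion.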
* marks the source's active call; other numbers are inactive results; i = inactive; ? = inconclusive; . = no result shown. Sampled rows, rich in hits. Any-hit rate of the full collection: about 19%. Unless noted, the call rests on the fitted dose curve; in most records, active means well fitted curve in the direction sought with a large enough effect; inconclusive means small, poorly fitted or top-dose-only effect, or another doubt; inactive means no such curve, though single readings can be large; an effect the other way counts as inactive or inconclusive.

SMILES | ASM inhibitor | HepG2 viability | TGFb inhibitor | DT40 TDP1 no CPT | TDP1 cell CPT | IL1B secr inh
Clc1ccc(-n2nnnc2SCc2c(-c3ccccc3)nc3sccn23)cc1 | -14% | -7% | 42% | 13µM* | ? | -21
Cc1cc(C)nc(N/N=C/C2=C(O)CC(c3ccc(F)cc3)CC2=O)n1 (centres undefined) | -13% | -6% | -21% | 9.2µM* | 23µM* | 252
CC1CCCCC1NC(=O)/C(C#N)=C/c1ccc2c(c1)OCCO2 (centres undefined) | 1% | -11% | ? | ? | ? | -102*
CCOc1ccccc1OCCC(=O)OCC(=O)Nc1c(C)cc(C)cc1C | -2% | 3% | -3% | 4% | 7% | -1
O=C(CSc1nc2ccccc2nc1N1CCCCC1)N1CCN(c2ccccc2)CC1 | 9% | -32% | -26% | ? | 21µM* | -21
COc1ccccc1OCC(=O)NC1CCCc2ccccc21 (centres undefined) | 9% | -15% | -10% | ? | -28% | 3
Oc1ccc(C(c2nnnn2C2CCCC2)N2CCc3ccccc3C2)cc1 (centres undefined) | 0% | -11% | -6% | 21µM* | ? | 7
CCOC(=O)c1ccccc1NC(=O)CSc1ccc(-c2sc(-c3ccccc3)nc2C)nn1 | . | 1% | 26% | 18µM* | ? | .
CC(C)(C)OC(=O)NCCCCCNC(=O)c1nc[nH]c1C(=O)NCC(=O)OCc1ccccc1 | 5% | -12% | -6% | 15µM* | ? | -9
Cc1ccccc1C(=O)Nc1ccc2nc(Nc3cccc(C(F)(F)F)c3)cc(C)c2c1 | . | -20% | 14µM* | 18µM* | 21µM* | .
CCn1c(SCC(=O)Nc2nc(-c3ccc(C)cc3)cs2)nnc1-c1ccccc1 | -22% | -17% | ? | 18µM* | ? | -55*
CC1CCCCC1NC(=O)CN1C(=O)NC(C)(c2cc(F)ccc2F)C1=O (centres undefined) | 2% | -5% | 9% | -1% | 4% | -13
COc1cc(CCC(=O)OCC(=O)Nc2cccc(S(=O)(=O)N(C)C)c2)cc(OC)c1OC | -1% | -8% | 1% | 6% | -8% | 0
CCN(CC)c1ccc2nc3c4ccccc4c(=O)cc-3oc2c1 | 0% | -7% | -2% | -14% | -11% | -25
O=C(NCc1ccccc1)C1CCN(S(=O)(=O)c2ccc3c(c2)CCCN3C(=O)C2CCC2)CC1 | . | -30% | ? | ? | 16µM* | .
S=c1[nH]nc(COc2ccc(Cl)cc2Cl)n1-c1ccccc1 | -10% | -33% | -26% | 2% | 1% | -4
CC(=O)c1ccc(NS(=O)(=O)c2ccc3c(c2)N(C)CCO3)cc1 | -3% | -26% | -4% | ? | ? | 62
NC(COCc1ccccc1)c1csc(Nc2nccc(C(F)(F)F)n2)n1 (centres undefined) | . | -1% | 12% | ? | ? | 0
COc1cccc(NC(=O)c2cccnn2)c1 | 3% | -2% | 3% | -6% | 5% | -27
COC(=O)C(Cc1c[nH]c2ccccc12)NC(=O)C(=O)c1c[nH]c2ccccc12 (centres undefined) | -14% | -21% | ? | -4% | -21% | 16
O=C(COC(=O)c1cccc(S(=O)(=O)N2CCCCC2)c1)NCc1cccc(Cl)c1 | . | -15% | -10% | 1% | 0% | -2
CC(=O)[C@H]1CC[C@H]2[C@@H]3CC=C4C[C@@H](O)CC[C@]4(C)[C@H]3CC[C@]12C | 1% | -22% | -14% | ? | ? | 44
CN(C)c1ccc(CNC(=O)C2(C)Cc3c(-c4cccc(C(N)=O)c4)ccnc3O2)cc1 (centres undefined) | . | -8% | 27% | ? | 15µM* | 64
Cc1ccc(C)c(N2CCN(c3nc4ccccc4c4nc(-c5cccnc5)nn34)CC2)c1 | . | 5% | 4% | -27% | -16% | .
CCOC(=O)C1(Cc2cccc(F)c2)CCN(C(=O)C2CCCO2)CC1 (centres undefined) | -1% | 4% | ? | -8% | 2% | 0
